Test results as given in PubChem BioAssay (NCI).
The panel holds about 79,000 compounds, 15% with a hit somewhere; the sample as a whole holds those more often. The source made the active and inactive calls. No stated cut-off is given here; in the data, active means growth inhibition above about 70%; inactive means the rest.

Assay: NCI Yeast Anticancer Drug Screen. Data for the mec2-1 strain (AID 157)
Conditions: S. cerevisiae mec2-1 strain, stronger effect = higher value
Experimental: Growth inhibition of yeast strains with defined genetic alterations is measured as a screen for potential anti-cancer activity. Selected strains with alterations in DNA damage repair or cell cycle control were exposed to compounds and growth inhibition was measured relative to vehicle treated controls. The strain used in this assay is mec2-1

[1] = at 5.0 µM (retest, dose inferred, filed as 0.5)
[2] = at 50.0 µM (retest, dose inferred, filed as 5.0)

Measured: growth inhibition

CC(C)CCCC(C)C1CCC2C3CCC4=CC(=O)/C(=C\O)CC4(C)C3CCC12C (stereo not given)
inactive: at 1.2 µM -2% | at 3.7 µM -6% | [1] 3% | at 11.0 µM -7% | at 33.0 µM -2% | [2] 45% | at 50.0 µM 6.2% | at 100.0 µM 22%

COC(=O)/C=C(/C(=O)OC)C(Cl)(Cl)Cl
inactive: at 1.2 µM 2% | at 3.7 µM 2% | [1] 7% | at 11.0 µM 6% | at 33.0 µM 44% | at 50.0 µM 22.1%
active: [2] 96% | at 100.0 µM 98%

C(=Nc1ccc(-c2cc(-c3ccccc3)nc3ccc4ccccc4c23)cc1)c1ccccc1
active: [2] 72%
inactive: at 1.2 µM 11% | at 3.7 µM 5% | [1] 17% | at 11.0 µM 16% | at 33.0 µM 14% | at 50.0 µM 33% | at 100.0 µM 31%

COc1cccc2c1C(=O)c1c(O)c3c(c(O)c1C2=O)CC(O)(C(O)CO)CC3OC1CC(N2CCOCC2)C(O)C(C)O1 (stereo not given)
active: at 1.2 µM 97% | at 3.7 µM 97% | [1] 99% | at 11.0 µM 98% | at 33.0 µM 98% | [2] 99% | at 50.0 µM 91.3% | at 100.0 µM 98%

COC(=O)Nc1cn2ccc(C(Cl)=C(Cl)Cl)cc2n1
inactive: at 1.2 µM 4% | at 3.7 µM -5% | [1] 17% | at 11.0 µM 5% | at 33.0 µM 3% | [2] 15% | at 50.0 µM -9.5% | at 100.0 µM -4%
